In PubChem BioAssay (NCI) one finds growth inhibition data, which are given here for 9 compounds.

Compounds without any hit were thinned out: in the full panel of roughly 79,000, 15% have a hit. Values without a mark were called inactive. Active and inactive are the calls of the source. Cut-off read from the data, not from the text of the source: active = growth inhibition above about 70%; inactive = the rest.

The nature of test [1]: NCI Yeast Anticancer Drug Screen. Data for the rad50 strain (AID 155).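 Note: 0% = growth of vehicle-only cultures of the same strain.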 Particulars: S. cerevisiae rad50 strain growth inhibition, hits give high values. The method in brief: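 Cells are treated with compound, grown, and their growth is then scored against vehicle-only cultures of the same repair-deficient yeast strain.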
The nature of test [2]: NCI Yeast Anticancer Drug Screen. Data for the mec2-1 strain (AID 157). Particulars: S. cerevisiae mec2-1 strain, hits give high values. The method in brief:
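Test agents were screened against the mec2-1 yeast strain, with defined DNA repair or cell cycle alteration. Growth was scored as inhibition against vehicle-only controls.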

Test [3] can be described thus: NCI Yeast Anticancer Drug Screen. Data for the sgs1 mgt1 strain (AID 161).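 Note: 0% = growth of cultures given vehicle only.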 The settings on record: S. cerevisiae sgs1 mgt1 strain, hits give high values. The method in brief:
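Read-out: growth inhibition vs vehicle controls. Cells: mutant yeast strain deficient in DNA damage repair.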

Test [4] can be described thus: NCI Yeast Anticancer Drug Screen. Data for the cln2 rad14 strain (AID 165).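 Note: 0% = growth equal to vehicle treated cultures.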 The settings on record: S. cerevisiae cln2 rad14 strain, hits give high values. The method in brief:
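Growth of compound-exposed yeast (cln2 rad14 genotype) measured and expressed as inhibition relative to vehicle.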

A short description of test [5]: NCI Yeast Anticancer Drug Screen. Data for the bub3 strain (AID 167). The settings on record: S. cerevisiae bub3 mutant strain, hits give high values. Summed up:
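Part of a panel of yeast mutants defective in DNA damage repair or cell cycle regulation. Each strain is grown with compound, and inhibition is calculated relative to solvent-treated cultures.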

Test [6] is described as follows: NCI Yeast Anticancer Drug Screen. Data for the mlh1 rad18 strain (AID 175). The settings on record: S. cerevisiae mlh1 rad18 strain growth inhibition, hits give high values. The method in brief: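 In this whole-cell yeast screen, a strain with altered DNA damage repair is challenged with compound, and its growth is measured against matched vehicle-treated controls.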

Setting [7] is: at 5.0 µM (retest, dose inferred, filed as 0.5).
Where [8] appears, read: at 50.0 µM (retest, dose inferred, filed as 5.0).

Turning to `COc1cccc(OC)c1C(=O)/C=C/c1ccccc1`, the growth inhibition in test [1] (setting [7]) is -3%; in test [1] (setting [8]), 62%; in test [1] (at 50.0 µM), 66.7%; in test [2] (setting [7]), -1%; in test [2] (setting [8]), 66%; in test [2] (at 50.0 µM), 45%. The growth inhibition in test [3] (setting [7]) was 1%; in test [3] (setting [8]), 62%; in test [3] (at 50.0 µM), 69.9%; in test [4] (setting [7]), -7%; in test [4] (setting [8]) it was 47%; in test [4] (at 50.0 µM), 55.4%. The growth inhibition in test [5] (setting [7]) is -5%; in test [5] (setting [8]), 70% (active); in test [5] (at 50.0 µM), 50.9%; in test [6] (setting [7]) it was 1%; in test [6] (setting [8]) it was 71% (active); in test [6] (at 50.0 µM), 79.1% (active).
With `CCc1n[nH]c(CC)c1CCCCCCOc1ccc(OC)cc1Cl`, the growth inhibition is -8% in test [1] (setting [7]); 60% in test [1] (setting [8]); 83.8% (active) in test [1] (at 50.0 µM); -15% in test [2] (setting [7]); 77% (active) in test [2] (setting [8]); 92.4% (active) in test [2] (at 50.0 µM). Further, the growth inhibition was -3% in test [3] (setting [7]); 73% (active) in test [3] (setting [8]); 92.2% (active) in test [3] (at 50.0 µM); -28% in test [4] (setting [7]); 76% (active) in test [4] (setting [8]); 89.7% (active) in test [4] (at 50.0 µM). The growth inhibition in test [5] (setting [7]) was -8%; in test [5] (setting [8]) it was 83% (active); in test [5] (at 50.0 µM), 89.2% (active); in test [6] (setting [7]), -11%; in test [6] (setting [8]), 73% (active); in test [6] (at 50.0 µM), 93.7% (active).
As for `CN(C)CC[N+](C)(C)Cc1ccc(C[N+](C)(C)CC[N+](C)(C)Cc2ccc(CCl)cc2)cc1`, the growth inhibition is 0% in test [1] (setting [7]); 0% in test [1] (setting [8]); 99% (active) in test [1] (at 50.0 µM); -39% in test [2] (setting [7]); -1% in test [2] (setting [8]); 98% (active) in test [2] (at 50.0 µM). For the same compound, the growth inhibition is -1% in test [3] (setting [7]); 2% in test [3] (setting [8]); 97.9% (active) in test [3] (at 50.0 µM); 1% in test [4] (setting [7]); 2% in test [4] (setting [8]); 96% (active) in test [4] (at 50.0 µM). For the same compound, the growth inhibition in test [5] (setting [7]) was -6%; in test [5] (setting [8]), 2%; in test [5] (at 50.0 µM) it was 97.8% (active); in test [6] (setting [7]) it was -1%; in test [6] (setting [8]), -1%; in test [6] (at 50.0 µM), 98.7% (active).
For the compound `OCCSCc1cc(Cl)cc(Cl)c1O`, the growth inhibition in test [1] (setting [7]) is 7%; in test [1] (setting [8]), 76% (active); in test [1] (at 50.0 µM), 56%; in test [2] (setting [7]), -12%; in test [2] (setting [8]), 60%; in test [2] (at 50.0 µM) it was 48.2%. Also, the growth inhibition in test [3] (setting [7]) is -6%; in test [3] (setting [8]), 90% (active); in test [3] (at 50.0 µM), 78.7% (active); in test [4] (setting [7]) it was -10%; in test [4] (setting [8]), 44%; in test [4] (at 50.0 µM), 44.4%. Besides, the growth inhibition in test [5] (setting [7]) is -6%; in test [5] (setting [8]) it was 77% (active); in test [5] (at 50.0 µM), 78% (active); in test [6] (setting [7]), 0%; in test [6] (setting [8]), 91% (active); in test [6] (at 50.0 µM) it was 78.8% (active).
On to `CC(=O)OC[C@@]1(C)[C@@H]2CC[C@]3(C)[C@H](C(=O)C=C4[C@@H]5CC(C)(C)CC[C@]5(C(=O)O)CC[C@]43C)[C@@]2(C)CC[C@@H]1OC(C)=O`, for which the growth inhibition in test [1] (setting [7]) is 23%; in test [1] (setting [8]), 84% (active); in test [1] (at 50.0 µM), 43.1%; in test [2] (setting [7]), 23%; in test [2] (setting [8]), 88% (active); in test [2] (at 50.0 µM), 94.2% (active). Also, the growth inhibition in test [3] (setting [7]) is 28%; in test [3] (setting [8]) it was 88% (active); in test [3] (at 50.0 µM), 92.8% (active); in test [4] (setting [7]), 39%; in test [4] (setting [8]), 93% (active); in test [4] (at 50.0 µM), 95.7% (active). In addition, the growth inhibition was 9% in test [5] (setting [7]); 91% (active) in test [5] (setting [8]); 92.7% (active) in test [5] (at 50.0 µM); 29% in test [6] (setting [7]); 88% (active) in test [6] (setting [8]); 95.6% (active) in test [6] (at 50.0 µM).
On to `C[n+]1c(/C=C/c2ccccc2Cl)ccc2ccccc21`, for which the growth inhibition in test [1] (setting [7]) is -3%; in test [1] (setting [8]) it was 37%; in test [1] (at 50.0 µM), 98.7% (active); in test [2] (setting [7]), 2%; in test [2] (setting [8]) it was 80% (active); in test [2] (at 50.0 µM), 99% (active). Besides, the growth inhibition in test [3] (setting [7]) was -8%; in test [3] (setting [8]), 35%; in test [3] (at 50.0 µM) it was 99.2% (active); in test [4] (setting [7]), 0%; in test [4] (setting [8]), 34%; in test [4] (at 50.0 µM), 98.5% (active). Also, the growth inhibition in test [5] (setting [7]) is -5%; in test [5] (setting [8]), 33%; in test [5] (at 50.0 µM), 98.8% (active); in test [6] (setting [7]) it was -8%; in test [6] (setting [8]), 48%; in test [6] (at 50.0 µM), 98.8% (active).
On to `CCCCCCCCCCCCCCCCS(=O)(=O)Cl`, for which the growth inhibition in test [1] (setting [7]) was 40%; in test [1] (setting [8]) it was 96% (active); in test [1] (at 50.0 µM), 61.5%; in test [2] (setting [7]), 46%; in test [2] (setting [8]) it was 98% (active); in test [2] (at 50.0 µM), 32.2%. Moreover, the growth inhibition was 57% in test [3] (setting [7]); 77% (active) in test [3] (setting [8]); 59.8% in test [3] (at 50.0 µM); 31% in test [4] (setting [7]); 73% (active) in test [4] (setting [8]); -6.35% in test [4] (at 50.0 µM). Besides, the growth inhibition is 69% in test [5] (setting [7]); 78% (active) in test [5] (setting [8]); 46.7% in test [5] (at 50.0 µM); 43% in test [6] (setting [7]); 99% (active) in test [6] (setting [8]); 53.8% in test [6] (at 50.0 µM).
Consider `CCCCCCCCCCCCCCCC(=O)NCC[N+](CC)(CC)Cc1ccc(C[N+](CC)(CC)CCNC(=O)CCCCCCCCCCCCCCC)cc1`, for which the growth inhibition in test [1] (setting [7]) is 99% (active); in test [1] (setting [8]), 99% (active); in test [1] (at 50.0 µM), 99.3% (active); in test [2] (setting [7]), 99% (active); in test [2] (setting [8]), 100% (active); in test [2] (at 50.0 µM) it was 99.6% (active). The growth inhibition in test [3] (setting [7]) is 99% (active); in test [3] (setting [8]) it was 100% (active); in test [3] (at 50.0 µM) it was 99.5% (active); in test [4] (setting [7]), 99% (active); in test [4] (setting [8]), 99% (active); in test [4] (at 50.0 µM), 99.3% (active). Moreover, the growth inhibition in test [5] (setting [7]) is 98% (active); in test [5] (setting [8]) it was 99% (active); in test [5] (at 50.0 µM) it was 99.5% (active); in test [6] (setting [7]), 97% (active); in test [6] (setting [8]), 99% (active); in test [6] (at 50.0 µM) it was 99.3% (active).
As for `CN(C)c1ccc(C(c2ccc(N(C)C)cc2)c2cccc([N+](=O)[O-])c2)cc1`, the growth inhibition in test [1] (setting [7]) was -2%; in test [1] (setting [8]), -3%; in test [1] (at 50.0 µM), -11.2%; in test [2] (setting [7]), -3%; in test [2] (setting [8]) it was -13%; in test [2] (at 50.0 µM) it was 0.2%. In addition, the growth inhibition in test [3] (setting [7]) is -2%; in test [3] (setting [8]), -1%; in test [3] (at 50.0 µM), -2.45%; in test [4] (setting [7]), -8%; in test [4] (setting [8]), -33%; in test [4] (at 50.0 µM) it was 14.9%. The growth inhibition is 43% in test [5] (setting [7]); 26% in test [5] (setting [8]); 50.1% in test [5] (at 50.0 µM); -2% in test [6] (setting [7]); -12% in test [6] (setting [8]); 7.9% in test [6] (at 50.0 µM).
